The values below come from the supplement of paper PMC11537057.

Where a name gives a salt, the structure may show the parent alone. In all, about 1,700 compounds went through this assay and about 15 (0.9%) showed activity.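 The calls were made as follows: active = infection cut by 80% or more with cell growth above 90% in both runs; inactive = the rest.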 The entries come from a sample that favours actives as a whole.

The assay concerns HSV-1 strain 17 YFP-ICP4 in A549. The assay is described as follows: HSV-1 infection relative to DMSO (ICP4-YFP per H2B-RFP signal); higher = more viral infection (less antiviral activity), active = hit call of the paper. The settings on record: 10 µM; 48 h; MOI: 0.1. Here is the method:
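Selleck FDA-approved library (L1300) screened in duplicate at 10 µM on A549 H2B-mRuby cells in 384-well plates, infected with HSV-1 strain 17 YFP-ICP4 at MOI 0.1 one hour before drug addition. Imaged after 2 days at 37°C. Cell growth (H2B-RFP) and infection (ICP4-YFP) are expressed as % of DMSO-treated wells. Hits: growth >90% and infection <20% of DMSO.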
Consider `O=C(O)CCCC[C@@H]1CCSS1` (racemic) [Thioctic acid], for which the HSV-1 infection is 66.1% (inactive).
`N=C(N)NCCC[C@@H](NC(=O)[C@@H]1CCCN1C(=O)[C@@H]1CSSCCC(=O)N[C@@H](Cc2ccc(O)cc2)C(=O)N[C@@H](Cc2ccccc2)C(=O)N[C@@H](CCC(N)=O)C(=O)N[C@@H](CC(N)=O)C(=O)N1)C(=O)NCC(N)=O` [Desmopressin Acetate]: the HSV-1 infection was 103% (inactive).
`NC(=O)CCC(N)C(=O)O` (racemic) [DL-Glutamine]: the HSV-1 infection is 114% (inactive).
With `COc1ccc(Cl)c(Nc2nc3ccccc3nc2NS(=O)(=O)c2cccc(NC(=O)C(C)(C)N)c2)c1` [Pilaralisib (XL147)], the HSV-1 infection is 93.5% (inactive).
As for `COc1ccc(-c2nc3cc(C4=NNC(=O)CC4C)ccc3[nH]2)cc1` (centres undefined) [Pimobendan], the HSV-1 infection is 68.5% (inactive).
Next, `CC(=O)[C@@]1(O)CC[C@H]2[C@@H]3CCC4=CC(=O)CCC4=C3[C@@H](c3ccc(N(C)C)cc3)C[C@@]21C` [Ulipristal]: 91.8% (inactive); `CCCN(CCC)C(=O)C1=Cc2ccc(-c3ccc(C(=O)N4CCCC4)cc3)cc2N=C(N)C1` [Motolimod (VTX-2337)]: 82.9% (inactive).
Next, `CN[C@H]1C(=O)N[C@@H]2Cc3ccc(cc3)Oc3cc4cc(c3O[C@@H]3O[C@H](C(=O)O)[C@@H](O)[C@H](O)[C@H]3NC(=O)CCCCCCCCC(C)C)Oc3ccc(cc3Cl)[C@@H](O)[C@@H]3NC(=O)[C@H](NC(=O)[C@@H]4NC(=O)[C@@H](NC2=O)c2cc(cc(O)c2Cl)Oc2cc1ccc2O)c1ccc(O)c(c1)-c1c(O[C@H]2O[C@H](CO)[C@@H](O)[C@H](O)[C@@H]2O)cc(O)cc1[C@@H](C(=O)NCCCN(C)C)NC3=O` [Dalbavancin]: 95.9% (inactive); `CCCCN1CCCC[C@H]1C(=O)Nc1c(C)cccc1C` [Levobupivacaine HCl]: 70.8% (inactive); `COc1ccc([C@H]2CNC(=O)C2)cc1OC1CCCC1` [S- (+)-Rolipram]: 97.4% (inactive).
As for `CC(C)C[C@H](N)C(=O)O` [L-Leucine], the HSV-1 infection was 100% (inactive).
On to `COC(=O)c1ccccc1O` [Methyl salicylate], for which the HSV-1 infection is 81.4% (inactive).
As to `CCCCC(=O)N(Cc1ccc(-c2ccccc2-c2nn[nH]n2)cc1)C(C(=O)O)C(C)C.CCOC(=O)C(C)CC(Cc1ccc(-c2ccccc2)cc1)NC(=O)CCC(=O)O` (centres undefined) [Sacubitril/valsartan (LCZ696)], the HSV-1 infection was 116% (inactive).
`FC(F)(F)c1ccc(CNc2ccc(Cc3c[nH]c4ncc(Cl)cc34)cn2)cn1` [Pexidartinib (PLX3397)]: the HSV-1 infection is 102% (inactive).
As for `Cc1ccccc1N1CCN(CCc2nnc3n2CCCC3)CC1` [Dapiprazole Hydrochloride], the HSV-1 infection was 135% (inactive).
As to `CC(C)C[C@H](NC(=O)CNC(=O)c1cc(Cl)ccc1Cl)B1OC(=O)C(CC(=O)O)(CC(=O)O)O1` [Ixazomib Citrate (MLN9708)], the HSV-1 infection is 80.4% (inactive).
For the compound `CCNC(=O)[C@@H]1CCCN1C(=O)[C@H](CCCNC(=N)N)NC(=O)[C@H](CC(C)C)NC(=O)[C@@H](CC(C)C)NC(=O)[C@H](Cc1ccc(O)cc1)NC(=O)[C@H](CO)NC(=O)[C@H](Cc1c[nH]c2ccccc12)NC(=O)[C@H](Cc1c[nH]cn1)NC(=O)[C@@H]1CCC(=O)N1` [Leuprolide Acetate], the HSV-1 infection was 113% (inactive).
For `CCNC(=O)[C@@H]1CCCN1C(=O)[C@H](CCCNC(=N)N)NC(=O)[C@H](CC(C)C)NC(=O)[C@@H](CC(C)C)NC(=O)[C@H](Cc1ccc(O)cc1)NC(=O)[C@H](CO)NC(=O)[C@H](Cc1c[nH]c2ccccc12)NC(=O)[C@H](Cc1c[nH]cn1)NC(=O)[C@@H]1CCC(=O)N1` [Leuprorelin Acetate], the HSV-1 infection was 105% (inactive).
Regarding `O=C(O)c1ccc(-n2nc(-c3ccccc3O)nc2-c2ccccc2O)cc1` [Deferasirox], the HSV-1 infection is 79.8% (inactive).
Next, `CC(C)(C)NC(=O)N[C@H](C(=O)N1C[C@H]2[C@@H]([C@H]1C(=O)NC(CC1CCC1)C(=O)C(N)=O)C2(C)C)C(C)(C)C` (some centres undefined) [Boceprevir]: 110% (inactive).
Consider `COc1c(C)c2c(c(O)c1C/C=C(\C)CCC(=O)O)C(=O)OC2` [Mycophenolic acid], for which the HSV-1 infection is 14.4% (active).
Next, `C[C@H](Oc1ccc(S(C)(=O)=O)cc1C(=O)N1CCN(c2ncc(C(F)(F)F)cc2F)CC1)C(F)(F)F` [Bitopertin]: 92.8% (inactive); `CCCCCCCCOc1ccccc1C(=O)Nc1ccc(C(=O)OCC[N+](C)(CC)CC)cc1` [Otilonium Bromide]: 60.5% (inactive); `OC[C@@H](O)CN1CCN(c2ccccc2)CC1` [Levodropropizine]: 64.9% (inactive).
`CC(C)Nc1cc(-c2c[nH]c(C(=O)N[C@H](CO)c3cccc(Cl)c3)c2)c(Cl)cn1`: the HSV-1 infection was 69.3% (inactive).
As for `O=C(Cn1ccnc1[N+](=O)[O-])NCc1ccccc1` [Benznidazole], the HSV-1 infection was 115% (inactive).
Next, `CC(C)C[C@H](NC(=O)CNC(=O)c1cc(Cl)ccc1Cl)B(O)O` [Ixazomib (MLN2238)]: 77.3% (inactive).
As to `N[C@@H]1CN(c2c(F)cc3c(=O)c(C(=O)O)cn([C@@H]4C[C@@H]4F)c3c2Cl)CC12CC2` [Sitafloxacin Hydrate], the HSV-1 infection was 111% (inactive).
As for `O=C([O-])[O-].[Na+].[Na+]` [Sodium carbonate], the HSV-1 infection is 88% (inactive).
As to `NC(=O)c1nc(F)cnc1O` [Favipiravir (T-705)], the HSV-1 infection was 102% (inactive).
Next, `O=C1/C(=C2\Nc3ccccc3C2=O)Nc2ccccc21` [Indigo]: 105% (inactive); `C=CCN1CCCC1CNC(=O)c1cc2nn[nH]c2cc1OC` (centres undefined) [Alizapride HCl]: 55.1% (inactive); `CNC(=O)[C@H](Cc1ccccc1)NC(=O)[C@H](CC(C)C)[C@H](CSc1cccs1)C(=O)NO` [Batimastat (BB-94)]: 45.6% (inactive).
On to `CCOC(=O)[C@@H](N)Cc1ccc(-c2cc(O[C@H](c3ccc(Cl)cc3-n3ccc(C)n3)C(F)(F)F)nc(N)n2)cc1` [Telotristat Etiprate (LX 1606 Hippurate)], for which the HSV-1 infection was 80.1% (inactive).
